This excerpt belongs to a sample that is enriched for the strongest signals.
Assays:
Assay in all cases: glycan array binding signal (z-score within array); higher = stronger binding
Settings in all cases: glycan notation: IUPAC condensed, linker removed
[1] = molecular target: Fuc(a1-2)Gal
In short: (§1)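 Glycan array data were curated from 3228 arrays in the Consortium for Functional Glycomics database and kept only where the protein sequence was available. Glycan names were converted to IUPAC-condensed notation, and columns mapping to the same glycan were averaged. The binding signal is a within-array Z-score, averaged across arrays of the same protein sequence at different concentrations or buffers and across linkers. Negative Z-scores can be read as non-binding.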

[2] = molecular target: Fuc(a1-2)Gal(b1-3)GalNAc
In short: as §1

[3] = molecular target: Fuc(a1-2)Gal(b1-4)GlcNAc(b1-2)Man(a1-3)[Fuc(a1-2)Gal(b1-4)GlcNAc(b1-2)Man(a1-6)]Man(b1-4)GlcNAc(b1-4)[Fuc(a1-6)]GlcNAc
In short: as §1

[4] = molecular target: Fuc(a1-2)[Gal(a1-3)]Gal
In short: as §1

[5] = molecular target: Fuc(a1-2)[Gal(a1-3)]Gal(b1-3)GlcNAc(b1-2)Man(a1-3)[Fuc(a1-2)[Gal(a1-3)]Gal(b1-3)GlcNAc(b1-2)Man(a1-6)]Man(b1-4)GlcNAc(b1-4)GlcNAc
In short: as §1

[6] = molecular target: Fuc(a1-2)[GalNAc(a1-4)]Gal(b1-4)GlcNAc
In short: as §1

[7] = molecular target: Gal(b1-3)Gal
In short: as §1

[8] = molecular target: Gal(b1-3)Gal(b1-4)GlcNAc
In short: as §1

[9] = molecular target: Gal(b1-3)GalNAc
In short: as §1

[10] = molecular target: Gal(b1-3)GalNAc(b1-3)Gal
In short: as §1

[11] = molecular target: Gal(b1-3)GalNAc(b1-4)Gal(b1-4)Glc
In short: as §1

[12] = molecular target: Gal(b1-3)GalNAc(b1-4)[Neu5Ac(a2-3)]Gal(b1-4)Glc
In short: as §1

[13] = molecular target: Gal(b1-3)GlcNAc(b1-2)Man(a1-3)[GlcNAc(b1-4)][Gal(b1-3)GlcNAc(b1-2)Man(a1-6)]Man(b1-4)GlcNAc(b1-4)GlcNAc
In short: as §1

[14] = molecular target: Gal(b1-3)[Neu5Ac(a2-6)]GalNAc
In short: as §1

[15] = molecular target: Gal(b1-3)[Neu5Ac(a2-6)]GlcNAc(b1-4)Gal(b1-4)Glc
In short: as §1

[16] = molecular target: Gal(b1-4)GalNAc(a1-3)[Fuc(a1-2)]Gal(b1-4)GlcNAc
In short: as §1

[17] = molecular target: Gal(b1-4)Glc6S
In short: as §1

[18] = molecular target: Gal(b1-4)GlcNAc(b1-2)Man(a1-6)[Man(a1-3)]Man(b1-4)GlcNAc(b1-4)GlcNAc
In short: as §1

[19] = molecular target: Gal(b1-4)GlcNAc(b1-3)Gal(b1-3)GlcNAc
In short: as §1

[20] = molecular target: Gal(b1-4)GlcNAc(b1-3)Gal(b1-4)Glc
In short: as §1

[21] = molecular target: Gal(b1-4)GlcNAc(b1-3)Gal(b1-4)GlcNAc(b1-2)[Gal(b1-4)GlcNAc(b1-3)Gal(b1-4)GlcNAc(b1-6)]Man(a1-6)[Gal(b1-4)GlcNAc(b1-3)Gal(b1-4)GlcNAc(b1-2)Man(a1-3)]Man(b1-4)GlcNAc(b1-4)[Fuc(a1-6)]GlcNAc
In short: as §1

[22] = molecular target: Gal(b1-4)GlcNAc(b1-3)Gal(b1-4)GlcNAc(b1-3)Gal(b1-4)GlcNAc(b1-2)[Gal(b1-4)GlcNAc(b1-3)Gal(b1-4)GlcNAc(b1-3)Gal(b1-4)GlcNAc(b1-6)]Man(a1-6)[Gal(b1-4)GlcNAc(b1-3)Gal(b1-4)GlcNAc(b1-3)Gal(b1-4)GlcNAc(b1-2)Man(a1-3)]Man(b1-4)GlcNAc(b1-4)[Fuc(a1-6)]GlcNAc
In short: as §1

[23] = molecular target: Gal(b1-4)GlcNAc(b1-6)Gal(b1-4)GlcNAc
In short: as §1

[24] = molecular target: Gal(b1-4)GlcNAc(b1-6)[Gal(b1-3)]GalNAc
In short: as §1

[25] = molecular target: Gal(b1-6)Gal
In short: as §1

[26] = molecular target: Gal3S(b1-4)GlcNAc
In short: as §1

[27] = molecular target: Gal3S(b1-4)[Fuc(a1-3)]GlcNAc6S
In short: as §1

[28] = molecular target: Gal6P(b1-4)GlcNAc
In short: as §1

[29] = molecular target: Gal6S(b1-3)GlcNAc6S
In short: as §1

[30] = molecular target: GalNAc(a1-3)GalNAc(b1-3)Gal(a1-4)Gal(b1-4)GlcNAc
In short: as §1

[31] = molecular target: GlcA3S(b1-3)Gal(b1-4)GlcNAc(b1-2)Man
In short: as §1

[32] = molecular target: GlcNAc(b1-3)Gal(b1-4)GlcNAc(b1-6)[Gal(b1-3)]GalNAc
In short: as §1

[33] = molecular target: Man(a1-2)Man(a1-3)Man
In short: as §1

[34] = molecular target: Man(a1-3)[Man(a1-6)]Man(b1-4)GlcNAc(b1-4)[Fuc(a1-6)]GlcNAc
In short: as §1

[35] = molecular target: Man(b1-4)GlcNAc
In short: as §1

[36] = molecular target: Neu5Ac(a2-3)Gal(b1-3)GlcNAc(b1-2)Man(a1-3)[Neu5Ac(a2-3)Gal(b1-3)GlcNAc(b1-2)Man(a1-6)]Man(b1-4)GlcNAc(b1-4)GlcNAc
In short: as §1

[37] = molecular target: Neu5Ac(a2-3)Gal(b1-3)GlcNAc(b1-6)GalNAc
In short: as §1

[38] = molecular target: Neu5Ac(a2-3)Gal(b1-4)GlcNAc(b1-3)Gal
In short: as §1

[39] = molecular target: Neu5Ac(a2-3)Gal(b1-4)GlcNAc(b1-3)Gal(b1-4)GlcNAc(b1-2)Man(a1-3)[Neu5Ac(a2-3)Gal(b1-4)GlcNAc(b1-3)Gal(b1-4)GlcNAc(b1-2)Man(a1-6)]Man(b1-4)GlcNAc(b1-4)GlcNAc
In short: as §1

[40] = molecular target: Neu5Ac(a2-3)Gal(b1-4)GlcNAc(b1-6)[Gal(b1-3)]GalNAc
In short: as §1

[41] = molecular target: Neu5Ac(a2-3)Gal(b1-4)[Fuc(a1-3)]GlcNAc(b1-2)Man
In short: as §1

[42] = molecular target: Neu5Ac(a2-3)Gal(b1-4)[Fuc(a1-3)]GlcNAc(b1-3)Gal(b1-4)GlcNAc
In short: as §1

[43] = molecular target: Neu5Ac(a2-3)[Neu5Ac(a2-6)]GalNAc
In short: as §1

[44] = molecular target: Neu5Ac(a2-6)Gal(b1-4)GlcNAc(b1-2)Man(a1-3)[GlcNAc(b1-4)][Neu5Ac(a2-6)Gal(b1-4)GlcNAc(b1-2)Man(a1-6)]Man(b1-4)GlcNAc(b1-4)GlcNAc
In short: as §1

[45] = molecular target: Neu5Ac(a2-6)Gal(b1-4)GlcNAc(b1-2)Man(a1-6)[Gal(b1-4)GlcNAc(b1-2)Man(a1-3)]Man(b1-4)GlcNAc(b1-4)GlcNAc
In short: as §1

[46] = molecular target: Neu5Ac(a2-6)Gal(b1-4)GlcNAc(b1-3)Gal(b1-4)GlcNAc(b1-3)Gal(b1-4)GlcNAc
In short: as §1

[47] = molecular target: Neu5Ac(a2-6)Gal(b1-4)GlcNAc(b1-3)Gal(b1-4)[Fuc(a1-3)]GlcNAc(b1-3)Gal(b1-4)[Fuc(a1-3)]GlcNAc
In short: as §1

[48] = molecular target: Neu5Ac(a2-6)Gal(b1-4)GlcNAc6S
In short: as §1

[49] = molecular target: Neu5Ac(b2-6)Gal(b1-4)GlcNAc
In short: as §1

[50] = molecular target: Neu5Gc(a2-8)Neu5Gc(a2-6)Gal(b1-4)GlcNAc
In short: as §1

B1: Epa1 (Candida glabrata) (protein)
chain: MGSSHHHHHHSSGLVPRGSHMTSSNDISLASKDPTTFPLGCSPDITTPKKGLSMELYSYDFRKKGSYPCWDAAYLDPNYPRTGYKSHRLLAKVDGVTGNINFYYHATKGCTPQLGHLPASYNYPKPLTMTNFTMLLYGYFRPKVTGFHTFTISADDLLFVNFGAGNAFDCCRRDSSADHFGNYQAYAIWGSKTAKDELTVHLDAGVYYPIRLFYNNREYDGALSFTFKTESNENTVSDFSEYFFSLDDTEEGCPGLISYD
[1]
  glycan array binding signal (z-score): -0.506
[2]
  glycan array binding signal (z-score): -0.25
[3]
  glycan array binding signal (z-score): -0.2
[4]
  glycan array binding signal (z-score): -0.213
[5]
  glycan array binding signal (z-score): -0.325
[6]
  glycan array binding signal (z-score): -0.299
[7]
  glycan array binding signal (z-score): 3.63
[8]
  glycan array binding signal (z-score): 8.5
[9]
  glycan array binding signal (z-score): 3.51
[10]
  glycan array binding signal (z-score): 6.23
[11]
  glycan array binding signal (z-score): 9.89
[12]
  glycan array binding signal (z-score): 4.04
[13]
  glycan array binding signal (z-score): 0.171
[14]
  glycan array binding signal (z-score): 4.22
[15]
  glycan array binding signal (z-score): -0.213
[16]
  glycan array binding signal (z-score): -0.197
[17]
  glycan array binding signal (z-score): 0.304
[18]
  glycan array binding signal (z-score): -0.169
[19]
  glycan array binding signal (z-score): -0.155
[20]
  glycan array binding signal (z-score): 0.551
[21]
  glycan array binding signal (z-score): 3.08
[22]
  glycan array binding signal (z-score): 3.06
[23]
  glycan array binding signal (z-score): 3.12
[24]
  glycan array binding signal (z-score): 4.02
[25]
  glycan array binding signal (z-score): 0.429
[26]
  glycan array binding signal (z-score): -0.442
[27]
  glycan array binding signal (z-score): -0.394
[28]
  glycan array binding signal (z-score): -0.272
[29]
  glycan array binding signal (z-score): -0.014
[30]
  glycan array binding signal (z-score): -0.312
[31]
  glycan array binding signal (z-score): -0.3
[32]
  glycan array binding signal (z-score): 1.03
[33]
  glycan array binding signal (z-score): -0.318
[34]
  glycan array binding signal (z-score): -0.271
[35]
  glycan array binding signal (z-score): -0.281
[36]
  glycan array binding signal (z-score): -0.325
[37]
  glycan array binding signal (z-score): -0.293
[38]
  glycan array binding signal (z-score): -0.288
[39]
  glycan array binding signal (z-score): -0.257
[40]
  glycan array binding signal (z-score): 1.45
[41]
  glycan array binding signal (z-score): -0.346
[42]
  glycan array binding signal (z-score): -0.214
[43]
  glycan array binding signal (z-score): -0.328
[44]
  glycan array binding signal (z-score): -0.32
[45]
  glycan array binding signal (z-score): -0.14
[46]
  glycan array binding signal (z-score): -0.267
[47]
  glycan array binding signal (z-score): -0.272
[48]
  glycan array binding signal (z-score): -0.335
[49]
  glycan array binding signal (z-score): -0.248
[50]
  glycan array binding signal (z-score): -0.309

Source: the supplement of paper PMC8728848
